According to the supplement of paper PMC12669032:

How the values were obtained:
Experiment in all cases: growth AUC relative to DMSO control (median of replicates) (fraction); higher = more growth (less inhibition), active = hit call of the paper
Details in all cases: 20 µM; 24 h;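 active = AUC reduced over 20% with Padj below 0.05 in at least 2 of 3 replicates; inactive = otherwise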
[1] = test system: Akkermansia muciniphila
Outline: (§1)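 In round-bottom 96-well plates sealed with pierced gas-permeable seals, gut bacterial monocultures in mGAM were grown anaerobically at 37 °C from OD600 0.05 with 20 µM compound (1% DMSO). OD600 readings were taken hourly for 24 h, and the minimum OD was set to 0. Area under the growth curve was then normalised to the plate median of solvent-only wells, or to row and column medians on the industrial chemical plate. The value given is the median of three biological replicates grown on separate days.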

[2] = test system: Bacteroides caccae
Outline: as §1

[3] = test system: Bacteroides clarus
Outline: as §1

[4] = test system: Bacteroides dorei
Outline: as §1

[5] = test system: Bacteroides stercoris
Outline: as §1

[6] = test system: Bacteroides thetaiotaomicron
Outline: as §1

[7] = test system: Bacteroides uniformis
Outline: as §1

[8] = test system: Bifidobacterium longum subsp. longum
Outline: as §1

[9] = test system: Clostridium difficile
Outline: as §1

[10] = test system: Collinsella aerofaciens
Outline: as §1

[11] = test system: Coprococcus comes
Outline: as §1

[12] = test system: Escherichia coli ED1a
Outline: as §1

[13] = test system: Escherichia coli IAI1
Outline: as §1

[14] = test system: Eubacterium rectale
Outline: as §1

[15] = test system: Fusobacterium nucleatum subsp. animalis
Outline: as §1

[16] = test system: Lactobacillus gasseri
Outline: as §1

[17] = test system: Lactobacillus paracasei
Outline: as §1

[18] = test system: Odoribacter splanchnicus
Outline: as §1

[19] = test system: Parabacteroides distasonis
Outline: as §1

[20] = test system: Parabacteroides merdae
Outline: as §1

Measured: growth AUC

OC(Cc1ccccc1Cl)(Cn1cncn1)C1(Cl)CC1 (stereo not given)
inactive: [1] 0.867 | [2] 0.974 | [3] 0.963 | [4] 1.01 | [5] 0.966 | [6] 0.985 | [7] 0.971 | [8] 1.01 | [9] 0.958 | [10] 0.953 | [11] 0.963 | [12] 0.993 | [13] 0.941 | [14] 0.849 | [15] 0.897 | [16] 1.16 | [17] 1.02 | [18] 0.95 | [19] 1.01 | [20] 0.977

CC1(C)[C@H](C=C(Cl)Cl)[C@H]1C(=O)OCc1c(F)c(F)cc(F)c1F
inactive: [1] 0.957 | [2] 1.02 | [3] 0.992 | [4] 1.07 | [5] 1.03 | [6] 0.993 | [7] 1.04 | [8] 0.954 | [9] 1.08 | [10] 1 | [11] 1 | [12] 1.01 | [13] 1.03 | [14] 0.957 | [15] 1.04 | [16] 1.02 | [17] 0.947 | [18] 1.02 | [19] 0.999 | [20] 0.989

CCNC(=O)NC(=O)/C(C#N)=N/OC
inactive: [1] 0.998 | [2] 1 | [3] 1 | [4] 0.983 | [5] 1.08 | [6] 1 | [7] 0.956 | [8] 0.901 | [9] 0.965 | [10] 1.07 | [11] 1.05 | [12] 1.04 | [13] 1.02 | [14] 0.919 | [15] 1.2 | [16] 1.06 | [17] 0.94 | [18] 1.02 | [19] 1.04 | [20] 1.01

Cc1cc(Cl)ccc1OCC(=O)O
inactive: [1] 1.02 | [2] 0.996 | [3] 1.01 | [4] 0.933 | [5] 0.945 | [6] 1.02 | [7] 1 | [8] 1.1 | [9] 0.967 | [10] 1.04 | [11] 1.02 | [12] 1.02 | [13] 1 | [14] 0.984 | [15] 1.07 | [16] 1.05 | [17] 1.04 | [18] 1.05 | [19] 1.01 | [20] 1.04

Clc1ccc(Cl)c(Cl)c1Cl
inactive: [1] 0.865 | [2] 0.985 | [3] 0.958 | [4] 1.02 | [5] 1.04 | [6] 0.992 | [7] 0.996 | [8] 0.99 | [9] 1 | [10] 0.982 | [11] 0.989 | [12] 0.973 | [13] 0.981 | [14] 0.968 | [15] 1.03 | [16] 0.945 | [17] 1.11 | [18] 0.973 | [19] 0.981 | [20] 0.999

Cc1nnc(-c2ccccc2)c(=O)n1N
inactive: [1] 0.94 | [2] 1.05 | [3] 1 | [4] 1 | [5] 0.945 | [6] 1.02 | [7] 0.986 | [8] 1.04 | [9] 1 | [10] 0.983 | [11] 1 | [12] 1 | [13] 0.995 | [14] 0.993 | [15] 0.998 | [16] 0.931 | [17] 0.972 | [18] 1.06 | [19] 1 | [20] 1.02

CO/N=C(/C(=O)OC)c1ccccc1COc1ccccc1C
inactive: [1] 0.899 | [2] 0.979 | [3] 0.957 | [4] 0.964 | [5] 0.993 | [6] 0.907 | [7] 0.955 | [8] 0.874 | [9] 1.02 | [10] 0.991 | [11] 0.996 | [12] 0.955 | [13] 0.993 | [14] 0.939 | [15] 1.02 | [16] 1.01 | [17] 0.881 | [18] 0.92 | [19] 0.944 | [20] 0.927

CN(C)C(CSS(=O)(=O)[O-])CSS(=O)(=O)[O-].[Na+].[Na+]
inactive: [1] 0.921 | [2] 0.916 | [3] 1 | [4] 1.09 | [5] 1.04 | [6] 0.983 | [7] 1.14 | [8] 1.25 | [9] 0.955 | [10] 0.969 | [11] 0.999 | [12] 0.983 | [13] 0.998 | [14] 1.47 | [15] 1.18 | [16] 1 | [17] 1.01 | [18] 0.951 | [19] 0.978 | [20] 0.998

CC1(C)[C@H](C(=O)O[C@H](C#N)c2cccc(Oc3ccccc3)c2)[C@@H]1C=C(Br)Br
inactive: [1] 0.878 | [2] 0.983 | [3] 0.982 | [4] 1.04 | [5] 1.04 | [6] 1.02 | [7] 1.05 | [8] 0.843 | [9] 1.02 | [10] 0.935 | [11] 0.985 | [12] 0.991 | [13] 0.979 | [14] 1.11 | [15] 0.922 | [16] 0.926 | [17] 0.986 | [18] 1.03 | [19] 0.972 | [20] 0.921

OC(Cc1ccccc1Cl)(Cn1[nH]cnc1=S)C1(Cl)CC1 (stereo not given)
inactive: [1] 1.02 | [2] 0.971 | [3] 0.856 | [4] 0.91 | [5] 1.04 | [6] 0.821 | [7] 0.805 | [8] 0.842 | [9] 0.985 | [10] 1.04 | [11] 0.932 | [12] 1.02 | [13] 1.04 | [14] 0.897 | [15] 1.02 | [16] 1.01 | [17] 1.04 | [18] 0.825 | [19] 0.916 | [20] 0.894

Nc1cc(Cl)cc(Cl)c1
inactive: [1] 1.1 | [2] 0.895 | [3] 1.04 | [4] 1.03 | [5] 1.33 | [6] 1.01 | [7] 1.04 | [8] 1.08 | [9] 1 | [10] 0.984 | [11] 1.01 | [12] 1.03 | [13] 1.06 | [14] 1.04 | [15] 1.13 | [16] 0.944 | [17] 1 | [18] 0.893 | [19] 1 | [20] 1.04

O=[N+]([O-])/N=C1\NCCN1Cc1ccc(Cl)nc1
inactive: [1] 0.979 | [2] 1.01 | [3] 1.02 | [4] 1.03 | [5] 1.08 | [6] 0.984 | [7] 1 | [8] 0.963 | [9] 0.99 | [10] 0.98 | [11] 0.975 | [12] 1.02 | [13] 1 | [14] 1.06 | [15] 1.06 | [16] 0.862 | [17] 0.951 | [18] 1.09 | [19] 1.02 | [20] 1.07

ClC1=C(Cl)C2(Cl)C3C(Cl)C=CC3C1(Cl)C2(Cl)Cl (stereo not given)
inactive: [1] 1.1 | [2] 1.01 | [3] 1.01 | [4] 0.958 | [5] 1.08 | [6] 0.99 | [7] 0.983 | [8] 0.932 | [9] 0.963 | [10] 0.951 | [11] 0.989 | [12] 1.02 | [13] 1 | [14] 1.09 | [15] 1.12 | [16] 0.856 | [17] 0.967 | [18] 0.964 | [19] 0.842 | [20] 1.02

Cc1ccccc1C(=O)Nc1cccc(OC(C)C)c1
inactive: [1] 0.926 | [2] 1.01 | [3] 0.992 | [4] 1 | [5] 0.993 | [6] 0.928 | [7] 0.945 | [8] 1.02 | [9] 0.984 | [10] 1 | [11] 1.02 | [12] 0.991 | [13] 1 | [14] 0.953 | [15] 0.955 | [16] 1.06 | [17] 1.01 | [18] 1.03 | [19] 1.04 | [20] 0.974

Cc1ccc(N=CN(C)C=Nc2ccc(C)cc2C)c(C)c1
inactive: [1] 1.13 | [2] 1.01 | [3] 1.06 | [4] 0.983 | [5] 1.05 | [6] 1.01 | [7] 1.02 | [8] 1.03 | [9] 1.04 | [10] 1.01 | [11] 1.04 | [12] 1.01 | [13] 1.01 | [14] 1.06 | [15] 1.09 | [16] 0.967 | [17] 1.06 | [18] 1.02 | [19] 0.988 | [20] 1.01
